Outcome and Potency data for 2 compounds are collected here from PubChem BioAssay (Tox21).

For assay [1], the target named is Thyrotropin-releasing hormone receptor (Homo sapiens) (UniProt P34981). The assay can be described thus: qHTS assay to identify small molecule agonists of the thyrotropin-releasing hormone receptor (TRHR) signaling pathway (AID 1346891; calls by dose curve;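 note: HEK293 cells expressing TRHR with calcium dye readout; series mostly up to about 58 µM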). The method, boiled down: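 Compounds were tested as agonists at 15 concentrations, in triplicate, on TRHR-Hek293 cells; calcium-sensitive dye fluorescence was recorded for 3 min following addition.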
Chain of Thyrotropin-releasing hormone receptor (Homo sapiens) (P34981 whole entry, looked up): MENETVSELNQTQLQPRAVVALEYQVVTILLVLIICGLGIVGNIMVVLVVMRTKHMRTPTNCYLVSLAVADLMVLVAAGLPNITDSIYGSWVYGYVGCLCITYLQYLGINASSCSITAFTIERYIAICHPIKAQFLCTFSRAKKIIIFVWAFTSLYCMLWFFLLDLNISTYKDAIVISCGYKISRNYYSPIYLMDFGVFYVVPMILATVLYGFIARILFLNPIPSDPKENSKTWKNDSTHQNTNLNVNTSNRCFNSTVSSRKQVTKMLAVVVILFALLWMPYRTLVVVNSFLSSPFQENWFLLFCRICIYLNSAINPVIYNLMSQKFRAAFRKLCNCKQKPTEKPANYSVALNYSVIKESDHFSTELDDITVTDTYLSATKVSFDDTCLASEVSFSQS
Background: Quantitative high-throughput screening tests each substance at several concentrations.

Assay [2] has as its target Nuclear receptor subfamily 1 group I member 3 (Homo sapiens) (UniProt Q14994). The assay can be described thus: qHTS assay to identify small molecule agonists of the constitutive androstane receptor (CAR) signaling pathway (AID 1224839).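 Note: HepG2 cells stably carrying human CAR and a CYP2B6 luciferase reporter; series mostly up to about 92 µM; nearly all actives have a fitted effect of over 15% in size.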 The method, boiled down:
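Readout: firefly luciferase luminescence via ONE-Glo. System: HepG2 double-stable for hCAR and CYP2B6-2.2kb. Conditions: 15-point compound titration, PK11195 at 0.75 uM final, 24 h incubation.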

Results filed as inconclusive are left out. A call without a number means that no potency is given here. Calls of active or inactive are those of the source. Unless noted, calls come from the whole dose curve; as a rule, active = well fitted activation curve with a large enough effect in the repeat runs; inconclusive = weak or mixed curves; inactive = no such curve, though single readings can be large or run the other way.

Chain of Nuclear receptor subfamily 1 group I member 3 (Homo sapiens) (Q14994 whole entry, looked up): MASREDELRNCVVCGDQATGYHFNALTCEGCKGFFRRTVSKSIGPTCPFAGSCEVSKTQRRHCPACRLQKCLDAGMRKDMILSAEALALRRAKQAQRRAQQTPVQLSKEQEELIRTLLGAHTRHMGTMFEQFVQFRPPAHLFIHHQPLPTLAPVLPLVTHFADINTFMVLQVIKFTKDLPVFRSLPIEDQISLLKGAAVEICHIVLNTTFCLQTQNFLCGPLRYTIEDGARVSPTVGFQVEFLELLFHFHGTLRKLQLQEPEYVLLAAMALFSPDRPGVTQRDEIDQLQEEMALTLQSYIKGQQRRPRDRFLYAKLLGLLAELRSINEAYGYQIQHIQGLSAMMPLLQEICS

With `O=[N+]([O-])c1ccccc1Cl`, the compound was called inactive in assay [1].

Take `Clc1nc(Cl)c(Cl)c(Cl)c1Cl`: the Potency result in assay [2] is “inactive”.
